Common to all, as to test: qHTS profiling for inhibitors of Plasmodium falciparum proliferation (AID 504749); also: nearly all actives have a fitted effect of over 60% in size
Holding throughout (settings): P. falciparum in erythrocytes, SYBR Green DNA, 72 h; series mostly up to 28.7 µM
(In general: In qHTS, concentration-response curves come from the screen itself.)

One experiment has as its system CP265. The method in brief: (§1)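 Fluorescence of SYBR Green-bound parasite DNA, read at 485/535 nm, served as the growth measure. Infected erythrocytes were cultured with compound 72 h; artemisinin (0.29 uM) and DMSO wells defined the normalization range.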
The subject of another experiment is CP266. The method in brief: as §1
Another experiment relates to CP268. The method in brief:
as §1

The test system of another experiment is CP269. The method in brief:
as §1

Another experiment relates to CP286. In a few lines:
as §1

The test system of a further experiment is CP291. The method in brief:
as §1

A further experiment deals with CP297. In a few lines: as §1
In the next experiment the test system is CP305. In a few lines:
as §1

The test system of the next experiment is CP315. The method in brief: as §1
In the next experiment the test system is CP325. In a few lines:
as §1

The test system of the next experiment is CP329. In a few lines: as §1
A further experiment relates to CP335. In a few lines:
as §1

In another experiment the test system is DFO2036. The method in brief: as §1
For another experiment, the system named is DIV14. The method in brief: as §1
In the next experiment the test system is DIV17. In a few lines:
as §1

Another experiment concerns DIV30. In a few lines: as §1
A further experiment relates to Dd2. The method in brief: as §1
A further experiment deals with ECU. In a few lines: as §1
The next experiment concerns FAB9. In a few lines:
as §1

Another experiment concerns GB4. The method in brief: as §1

This note sets out measurements from PubChem BioAssay (NCATS).

Inconclusive results are not listed. The source made the active and inactive calls. Calls follow the shape of the dose curve; as a rule, active = well fitted inhibition curve with a large enough effect; inconclusive = small, poorly fitted or top-dose-only effect; inactive = flat fitted curve, though single readings scatter.
Potency is read from the fitted curve at half-maximal effect.

With `Cc1cc(C)cc(OCC2CNC(=O)O2)c1` (centres undefined), the Potency entry with CP265, in the experiment on CP266, in the experiment with CP268, with CP269, in the experiment with CP286 and in the experiment with CP291 was “inactive” each time. For the same compound, the Potency entry in the experiment on CP297, in the experiment on CP305, in the experiment with CP315, in the experiment with CP325, in the experiment on CP329 and with CP335 was “inactive” in each case. The Potency entry in the experiment with DFO2036, with DIV14, in the experiment on DIV17, with DIV30, in the experiment with Dd2 and in the experiment on ECU was “inactive” in each case. Besides, the Potency result in the experiment on FAB9 and in the experiment with GB4 was “inactive” in each case.

For the compound `Cc1c[nH]c2ccccc12`, the Potency entry in the experiment on CP265, with CP266, with CP268, in the experiment on CP269, in the experiment on CP286 and in the experiment on CP291 was “inactive” in each case. The Potency result with CP297, in the experiment with CP305, with CP315, in the experiment on CP325, in the experiment on CP329 and with CP335 was “inactive” in each case. Moreover, the Potency entry in the experiment with DFO2036, with DIV14, with DIV17, with DIV30, in the experiment with Dd2 and with ECU was “inactive” throughout. Moreover, the Potency result in the experiment with FAB9 and with GB4 was “inactive” in each case.

For `C=C[C@@]1(C)CC(=O)[C@]2(O)[C@@]3(C)[C@@H](O)CCC(C)(C)[C@@H]3[C@H](O)[C@H](OC(C)=O)[C@@]2(C)O1`, the Potency result in the experiment with CP265, in the experiment on CP266, with CP268, in the experiment on CP269, in the experiment on CP286 and in the experiment with CP291 was “inactive” each time. For the same compound, the Potency entry in the experiment on CP297, in the experiment with CP305, in the experiment on CP315, in the experiment on CP325, with CP329 and with CP335 was “inactive” in each case. In addition, the Potency result in the experiment with DFO2036, with DIV14, in the experiment with DIV17, in the experiment on DIV30, in the experiment with Dd2 and in the experiment with ECU was “inactive” throughout. Moreover, the Potency result with FAB9 and with GB4 was “inactive” in each case.

Turning to `CC(=O)Nc1ccc(S(=O)(=O)Nc2ccc([N+](=O)[O-])cc2)cc1`, the Potency result in the experiment on CP265, in the experiment on CP266, with CP268, in the experiment on CP269, in the experiment on CP286 and in the experiment with CP291 was “inactive” each time. In addition, the Potency result in the experiment on CP297, in the experiment on CP305, in the experiment on CP315, in the experiment with CP325, with CP329 and in the experiment on CP335 was “inactive” each time. Moreover, the Potency result with DFO2036, in the experiment on DIV14, in the experiment on DIV17, with Dd2, with ECU and with FAB9 was “inactive” throughout. Further, in the experiment on GB4, the Potency entry is “inactive”.

`CCC1Nc2cc(Cl)c(S(N)(=O)=O)cc2S(=O)(=O)N1` (centres undefined): the Potency result with CP265, in the experiment with CP266, in the experiment on CP268, with CP269, in the experiment on CP286 and with CP291 was “inactive” in each case. For the same compound, the Potency result with CP297, with CP305, with CP315, in the experiment on CP325, in the experiment on CP329 and with CP335 was “inactive” each time. The Potency result in the experiment on DFO2036, with DIV14, in the experiment with DIV17, with DIV30, with Dd2 and with ECU was “inactive” throughout. For the same compound, the Potency result in the experiment with FAB9 and in the experiment with GB4 was “inactive” each time.

As to `N=C(N)N1CCc2ccccc2C1`, the Potency result with CP265, in the experiment with CP266, in the experiment on CP268, in the experiment with CP269, with CP286 and in the experiment on CP291 was “inactive” each time. Moreover, the Potency result in the experiment on CP297, in the experiment on CP305, with CP315, in the experiment on CP325, in the experiment on CP329 and with CP335 was “inactive” throughout. Besides, the Potency result with DFO2036, with DIV14, in the experiment with DIV17, in the experiment on DIV30, in the experiment on Dd2 and in the experiment with ECU was “inactive” throughout. Also, the Potency entry in the experiment on FAB9 and with GB4 was “inactive” throughout.

Take `CCOc1cc(OCC)c(C(=O)CCC(=O)O)cc1OCC`: the Potency entry with CP265, in the experiment with CP266, in the experiment on CP268, in the experiment on CP269, in the experiment on CP286 and in the experiment on CP291 was “inactive” throughout. Besides, the Potency result in the experiment on CP297, in the experiment with CP305, in the experiment on CP315, in the experiment with CP325, in the experiment on CP329 and in the experiment on CP335 was “inactive” throughout. Moreover, the Potency result with DFO2036, in the experiment with DIV14, in the experiment with DIV17, in the experiment with DIV30, in the experiment on Dd2 and with ECU was “inactive” each time. Moreover, the Potency result in the experiment with FAB9 and with GB4 was “inactive” in each case.

As to `O=C(O)c1ccc(S(=O)(=O)N(Cl)Cl)cc1`, the Potency result in the experiment on CP265, in the experiment with CP266, in the experiment with CP268, with CP269, in the experiment with CP286 and in the experiment on CP291 was “inactive” throughout. The Potency entry in the experiment on CP297, in the experiment with CP305, in the experiment on CP315, with CP325, in the experiment on CP329 and in the experiment on CP335 was “inactive” in each case. Moreover, the Potency result in the experiment on DFO2036, in the experiment with DIV14, with DIV17, with DIV30, in the experiment with Dd2 and in the experiment with ECU was “inactive” in each case. Also, the Potency entry in the experiment with FAB9 and in the experiment on GB4 was “inactive” throughout.

With `CCCN(CCC)S(=O)(=O)c1ccc(C(=O)O)cc1`, the Potency result with CP265, in the experiment with CP266, in the experiment with CP268, with CP269, with CP286 and in the experiment on CP291 was “inactive” in each case. In addition, the Potency entry in the experiment on CP297, in the experiment with CP305, with CP315, in the experiment with CP325, with CP329 and in the experiment with CP335 was “inactive” in each case. The Potency entry with DFO2036, in the experiment on DIV14, in the experiment with DIV17, in the experiment on DIV30, in the experiment on Dd2 and in the experiment on ECU was “inactive” throughout. Besides, the Potency result in the experiment with FAB9 and in the experiment with GB4 was “inactive” in each case.

For `O[C@@H](c1cc(C(F)(F)F)nc2c(C(F)(F)F)cccc12)[C@H]1CCCCN1`, the Potency in the experiment with CP265 is 35.5 nM (active); in the experiment on CP266, 601 nM (active); in the experiment with CP268, 151 nM (active); with CP269, 53.6 nM (active); with CP286 it was 112 nM (active); in the experiment on CP291, 151 nM (active). The Potency was 107 nM (active) with CP297; 213 nM (active) in the experiment with CP305; 169 nM (active) with CP315; 135 nM (active) with CP325; 269 nM (active) with CP329; 107 nM (active) in the experiment on CP335. Moreover, the Potency in the experiment with DFO2036 is 35.5 nM (active); with DIV14 it was 33.8 nM (active); with DIV17 it was 33.8 nM (active); with DIV30 it was 33.8 nM (active); in the experiment with Dd2 it was 28.2 nM (active); with ECU, 12.6 nM (active). Further, the Potency was 70.8 nM (active) in the experiment on FAB9 and 26.9 nM (active) with GB4.

`CC1=C(C(=O)O)N2C(=O)[C@@H](NC(=O)[C@H](N)c3ccccc3)[C@H]2SC1`: the Potency entry in the experiment with CP265, in the experiment on CP266, in the experiment with CP268, in the experiment with CP269, in the experiment with CP286 and in the experiment on CP291 was “inactive” in each case. The Potency result in the experiment on CP297, with CP305, in the experiment with CP315, in the experiment with CP325, with CP329 and with CP335 was “inactive” each time. Besides, the Potency result in the experiment with DFO2036, in the experiment on DIV14, in the experiment on DIV17, in the experiment on DIV30, with Dd2 and with ECU was “inactive” throughout. Besides, the Potency result in the experiment with FAB9 and with GB4 was “inactive” throughout.

In the case of `C#C[C@]1(O)CC[C@H]2[C@@H]3CCC4=CC(=O)CC[C@@H]4[C@H]3CC[C@@]21CC`, the Potency entry in the experiment with CP265, in the experiment with CP266, in the experiment on CP268, with CP269, with CP286 and with CP291 was “inactive” throughout. Moreover, the Potency entry in the experiment on CP297, in the experiment on CP305, with CP315, with CP325, in the experiment on CP329 and in the experiment with CP335 was “inactive” in each case. For the same compound, the Potency entry in the experiment on DFO2036, in the experiment on DIV14, in the experiment with DIV17, in the experiment with DIV30, in the experiment with Dd2 and in the experiment with ECU was “inactive” each time. The Potency result in the experiment with FAB9 and with GB4 was “inactive” each time.

With `CC(C)Cn1cnc2c1c(=O)n(C)c(=O)n2C`, the Potency entry with CP265, with CP266, with CP268, with CP269, in the experiment on CP286 and in the experiment on CP291 was “inactive” in each case. Besides, the Potency result with CP297, with CP305, in the experiment with CP315, with CP325, in the experiment on CP329 and in the experiment on CP335 was “inactive” throughout. Further, the Potency result in the experiment with DFO2036, in the experiment with DIV14, in the experiment on DIV17, in the experiment with DIV30, in the experiment with Dd2 and with ECU was “inactive” throughout. In addition, the Potency entry in the experiment on FAB9 and in the experiment on GB4 was “inactive” in each case.
